The values below come from paper PMC5700166.

The first assay concerns the target T1, GST-Dm-Relish (Drosophila melanogaster, UniProt Q94527 99-473).
T1 sequence: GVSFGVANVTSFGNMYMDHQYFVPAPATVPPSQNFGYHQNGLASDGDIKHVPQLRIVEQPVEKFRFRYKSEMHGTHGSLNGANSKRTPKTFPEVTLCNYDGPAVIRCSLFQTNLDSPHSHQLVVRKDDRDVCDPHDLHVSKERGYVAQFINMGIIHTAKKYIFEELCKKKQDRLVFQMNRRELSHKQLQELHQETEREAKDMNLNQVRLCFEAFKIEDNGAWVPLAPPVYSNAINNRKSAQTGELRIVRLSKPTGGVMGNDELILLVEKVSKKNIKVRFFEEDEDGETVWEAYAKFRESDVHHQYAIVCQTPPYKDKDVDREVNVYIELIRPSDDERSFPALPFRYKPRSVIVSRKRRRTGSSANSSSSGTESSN
Description: protein-binding microarray (PBM); PBM: ~300 nM protein, 6 mM HEPES pH 7.8, 80 mM KCl, 0.5 mM EDTA, 0.5 mM EGTA, 6% glycerol, 35 ng/ul poly-dIdC, 1% milk, 1 h, room temperature; Ap Aiptasia and Nv Nematostella (sea anemones) / Co Capsaspora / Aq Amphimedon (sponge) / Dm Drosophila / Hu human; RHD is the Rel homology domain; high values mean tight binding. Conditions: dsDNA, one strand shown.
Sequence “CCGATTAACATCAAAATTTTCCTTGATGTTAATCGGGTCTTGATTCGCTTGACGCTGCTG” came in with a binding signal of 2.92 z-score.
“CCGATTAACATCAAGGAAATTCCTGATGTTAATCGGGTCTTGATTCGCTTGACGCTGCTG” yielded a binding signal of 2.23 z-score.
In the case of “CCGATTAACATCAGGAAAGGCCATGATGTTAATCGGGTCTTGATTCGCTTGACGCTGCTG”, the binding signal was 1.29 z-score.
As to “CCGATTAACATCAAAAATTTCCTTGATGTTAATCGGGTCTTGATTCGCTTGACGCTGCTG”, the binding signal was 1.94 z-score.
The sequence “CCGATTAACATCACGGAAATTTCTGATGTTAATCGGGTCTTGATTCGCTTGACGCTGCTG” displayed a binding signal of 1.36 z-score.

In another assay the target is T2, GST-Aq-NF-kB (Amphimedon queenslandica, UniProt A9Y5G7 2-389).
T2 sequence: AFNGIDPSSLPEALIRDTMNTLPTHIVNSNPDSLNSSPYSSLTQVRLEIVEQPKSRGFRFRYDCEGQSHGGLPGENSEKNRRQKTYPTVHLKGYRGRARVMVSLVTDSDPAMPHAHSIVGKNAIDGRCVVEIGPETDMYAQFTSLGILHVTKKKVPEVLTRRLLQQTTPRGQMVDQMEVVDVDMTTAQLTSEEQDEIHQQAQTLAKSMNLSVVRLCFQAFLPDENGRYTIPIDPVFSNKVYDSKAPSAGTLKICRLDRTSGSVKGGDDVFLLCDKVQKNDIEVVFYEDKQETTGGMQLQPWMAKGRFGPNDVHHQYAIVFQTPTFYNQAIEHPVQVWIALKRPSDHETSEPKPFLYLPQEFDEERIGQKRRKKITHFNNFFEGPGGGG
The description is as above. Conditions: dsDNA, one strand shown.
For the sequence “CCGATTAACATCAGGAAAGTACATGATGTTAATCGGGTCTTGATTCGCTTGACGCTGCTG”, the binding signal was found to be 1.61 z-score.
As to “CCGATTAACATCAGAAATTTTCCTGATGTTAATCGGGTCTTGATTCGCTTGACGCTGCTG”, the binding signal is 1.31 z-score.
Turning to “CCGATTAACATCAGGGCAAGTACTGATGTTAATCGGGTCTTGATTCGCTTGACGCTGCTG”, the binding signal is 2.28 z-score.
Turning to “CCGATTAACATCACAGGGTTTCCTGATGTTAATCGGGTCTTGATTCGCTTGACGCTGCTG”, the binding signal was 1.57 z-score.
With “CCGATTAACATCACGGAATTTTATGATGTTAATCGGGTCTTGATTCGCTTGACGCTGCTG”, the binding signal came to 2.25 z-score.
As for “CCGATTAACATCAGGAAATCCACTGATGTTAATCGGGTCTTGATTCGCTTGACGCTGCTG”, the binding signal worked out at 1.15 z-score.
“CCGATTAACATCAGAAAATTTCCTGATGTTAATCGGGTCTTGATTCGCTTGACGCTGCTG” returned a binding signal of 2.09 z-score.
Sequence “CCGATTAACATCAGGATTTACCATGATGTTAATCGGGTCTTGATTCGCTTGACGCTGCTG” came in with a binding signal of 1.48 z-score.
The sequence “CCGATTAACATCAGAGGATTTCCTGATGTTAATCGGGTCTTGATTCGCTTGACGCTGCTG” displayed a binding signal of 1.55 z-score.
Still for that read-out and setting: the value for “CCGATTAACATCAAGGAAAGTACTGATGTTAATCGGGTCTTGATTCGCTTGACGCTGCTG” was 2.33 z-score; that for “CCGATTAACATCAAGGAATTCCATGATGTTAATCGGGTCTTGATTCGCTTGACGCTGCTG” was 1.54 z-score; that for “CCGATTAACATCAAAAAATTCCTTGATGTTAATCGGGTCTTGATTCGCTTGACGCTGCTG” was 2.21 z-score.
The sequence “CCGATTAACATCAAGGAATTCCGTGATGTTAATCGGGTCTTGATTCGCTTGACGCTGCTG” registered a binding signal of 1.75 z-score.
The same measure, in the same setting: the result for “CCGATTAACATCAAAAAATTCCGTGATGTTAATCGGGTCTTGATTCGCTTGACGCTGCTG” reads 2.61 z-score; that for “CCGATTAACATCAGGTTTTTCCATGATGTTAATCGGGTCTTGATTCGCTTGACGCTGCTG”, 2.64 z-score; that for “CCGATTAACATCAGGAATTCCAATGATGTTAATCGGGTCTTGATTCGCTTGACGCTGCTG”, 1.38 z-score.
For the sequence “CCGATTAACATCAAAAATTCCGCTGATGTTAATCGGGTCTTGATTCGCTTGACGCTGCTG”, the binding signal worked out at 1.89 z-score.
For the sequence “CCGATTAACATCACGTAAATTCCTGATGTTAATCGGGTCTTGATTCGCTTGACGCTGCTG”, the binding signal amounted to 1.08 z-score.
Same read-out and setting: the result for “CCGATTAACATCACGGAAATTTATGATGTTAATCGGGTCTTGATTCGCTTGACGCTGCTG” reads 1.74 z-score.
Same read-out and setting: the value for “CCGATTAACATCAAGTAATTTCCTGATGTTAATCGGGTCTTGATTCGCTTGACGCTGCTG” was 1.18 z-score; that for “CCGATTAACATCAGGAATTCCGATGATGTTAATCGGGTCTTGATTCGCTTGACGCTGCTG” was 1.28 z-score.
Regarding “CCGATTAACATCACGGGATGTACTGATGTTAATCGGGTCTTGATTCGCTTGACGCTGCTG”, the binding signal came out at 1.26 z-score.
Take “CCGATTAACATCAAAAATTCCGTTGATGTTAATCGGGTCTTGATTCGCTTGACGCTGCTG”: the binding signal stood at 2.1 z-score.
As to “CCGATTAACATCAATAAATTTCCTGATGTTAATCGGGTCTTGATTCGCTTGACGCTGCTG”, the binding signal amounted to 1.86 z-score.
The same measure, in the same setting: the value for “CCGATTAACATCACGGTTTTTCCTGATGTTAATCGGGTCTTGATTCGCTTGACGCTGCTG” was 3.6 z-score; that for “CCGATTAACATCAGGGATGCCCATGATGTTAATCGGGTCTTGATTCGCTTGACGCTGCTG” was 2.22 z-score.
Regarding “CCGATTAACATCAAGTAAATTCCTGATGTTAATCGGGTCTTGATTCGCTTGACGCTGCTG”, the binding signal was 1.35 z-score.
With “CCGATTAACATCAGAAATTTCCATGATGTTAATCGGGTCTTGATTCGCTTGACGCTGCTG”, the binding signal was 1.68 z-score.
“CCGATTAACATCAGGAATTTCCATGATGTTAATCGGGTCTTGATTCGCTTGACGCTGCTG”: the binding signal is 3.89 z-score.
Same read-out and setting: the value for “CCGATTAACATCACGGAAACTCCTGATGTTAATCGGGTCTTGATTCGCTTGACGCTGCTG” was 3.4 z-score.
Regarding “CCGATTAACATCAGGAAATTACATGATGTTAATCGGGTCTTGATTCGCTTGACGCTGCTG”, the binding signal stood at 1.17 z-score.
Sequence “CCGATTAACATCACGGCCTTTCCTGATGTTAATCGGGTCTTGATTCGCTTGACGCTGCTG” registered a binding signal of 1.82 z-score.
The sequence “CCGATTAACATCAGGATTTTTCATGATGTTAATCGGGTCTTGATTCGCTTGACGCTGCTG” yielded a binding signal of 1.09 z-score.
The sequence “CCGATTAACATCAGGAATTTACATGATGTTAATCGGGTCTTGATTCGCTTGACGCTGCTG” showed a binding signal of 1.28 z-score.
The sequence “CCGATTAACATCAAAATTTTCCTTGATGTTAATCGGGTCTTGATTCGCTTGACGCTGCTG” yielded a binding signal of 1.12 z-score.
On the same count and under the same terms, the result for “CCGATTAACATCAAGGAAATTCCTGATGTTAATCGGGTCTTGATTCGCTTGACGCTGCTG” reads 4.14 z-score.
Take “CCGATTAACATCAGGAAAGGCCATGATGTTAATCGGGTCTTGATTCGCTTGACGCTGCTG”: the binding signal was determined as 1.31 z-score.
As to “CCGATTAACATCAAAAATTTCCTTGATGTTAATCGGGTCTTGATTCGCTTGACGCTGCTG”, the binding signal is 2.1 z-score.
Turning to “CCGATTAACATCACGGAAATTTCTGATGTTAATCGGGTCTTGATTCGCTTGACGCTGCTG”, the binding signal amounted to 2.5 z-score.
